Assay results from PubChem BioAssay AID1159580 (chemical genetic matrix, 2015).
In all, about 5,500 compounds went through this assay and about 2,000 (36%) were called active. Another 18% or so got no clear call; they are omitted. Rule as the data show it: active = normalized growth mostly below about 0.91 (no sharp cut-off); inconclusive = no clear call, values can overlap the other calls; inactive = mostly above about 0.92. This is one part of the list.

Experiment: chemical genetic growth profiling, strain panel (AID 1159580);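 also: tested at 20 µM; growth read once vehicle control cultures reached saturation at 30 °C; 1 = growth at the plate median or of vehicle wells; lower values mean less growth of the strain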
Settings: growth OD
[1] = S. cerevisiae deletion strains, locus YHR030C, strain SLT2, active compounds read low
[2] = S. cerevisiae deletion strains, locus YJL187C, strain SWE1, active compounds read low
[3] = S. cerevisiae deletion strains, locus YJR075W, strain HOC1, active compounds read low
[4] = S. cerevisiae deletion strains, locus YMR263W, strain SAP30, active compounds read low
[5] = S. cerevisiae deletion strains, locus YNL153C, strain GIM3, active compounds read low
[6] = S. cerevisiae deletion strains, locus YNL322C, strain KRE1, active compounds read low
[7] = S. cerevisiae deletion strains, locus YPL055C, strain LGE1, active compounds read low
[8] = S. cerevisiae deletion strains, locus YPL241C, strain CIN2, active compounds read low
[9] = S. cerevisiae deletion strains, locus YHR079C, strain IRE1, active compounds read low
[10] = S. cerevisiae deletion strains, locus YJL095W, strain BCK1, active compounds read low
[11] = S. cerevisiae deletion strains, locus YJR066W, strain TOR1, active compounds read low
[12] = S. cerevisiae deletion strains, locus YLR113W, strain HOG1, active compounds read low
[13] = S. cerevisiae deletion strains, locus YNL183C, strain NPR1, active compounds read low
[14] = S. cerevisiae deletion strains, locus YOR231W, strain MKK1, active compounds read low
[15] = S. cerevisiae deletion strains, locus YPL256C, strain CLN2, active compounds read low
[16] = S. cerevisiae deletion strains, locus YAL040C, strain CLN3, active compounds read low
[17] = S. cerevisiae deletion strains, locus YCL061C, strain MRC1 (second series), active compounds read low
[18] = S. cerevisiae deletion strains, locus YDR363W, strain ESC2, active compounds read low
[19] = S. cerevisiae deletion strains, locus YER002W, strain NOP16, active compounds read low
[20] = S. cerevisiae deletion strains, locus YNL175C, strain NOP13, active compounds read low
[21] = S. cerevisiae deletion strains, locus YNL197C, strain WHI3, active compounds read low
[22] = S. cerevisiae deletion strains, locus YNL224C, strain SQS1, active compounds read low
[23] = S. cerevisiae deletion strains, locus YOR083W, strain WHI5 (second series), active compounds read low

Measured: normalized growth

O=C(Oc1ccc(Cl)cc1Cl)c1c(Cl)cccc1Cl
active: [1] 0.681 | S. cerevisiae deletion strains, locus YLR262C, strain YPT6, active compounds read low 1.2 [resistant]
inactive: S. cerevisiae deletion strains, locus YAL013W, strain DEP1, active compounds read low 0.946 | S. cerevisiae deletion strains, locus YBR229C, strain ROT2, active compounds read low 0.981 | S. cerevisiae deletion strains, locus YDL101C, strain DUN1, active compounds read low 0.979 | S. cerevisiae deletion strains, locus YDR150W, strain NUM1, active compounds read low 0.882 | S. cerevisiae deletion strains, locus YEL061C, strain CIN8, active compounds read low 0.997 | S. cerevisiae deletion strains, locus YGR078C, strain PAC10, active compounds read low 0.965 | S. cerevisiae deletion strains, locus YHR087W, strain rtc3, active compounds read low 0.982 | [2] 0.967 | S. cerevisiae deletion strains, locus YJR043C, strain POL32, active compounds read low 0.955 | [3] 0.945 | S. cerevisiae deletion strains, locus YKL190W, strain CNB1, active compounds read low 0.969 | S. cerevisiae deletion strains, locus YLR039C, strain RIC1, active compounds read low 1.2 | S. cerevisiae deletion strains, locus YLR058C, strain SHM2 (second series), active compounds read low 0.989 | S. cerevisiae deletion strains, locus YLR085C, strain ARP6, active compounds read low 0.812 | S. cerevisiae deletion strains, locus YML094W, strain GIM5, active compounds read low 0.968 | S. cerevisiae deletion strains, locus YMR219W, strain ESC1, active compounds read low 0.985 | [4] 0.961 | [5] 0.985 | S. cerevisiae deletion strains, locus YNL298W, strain CLA4 (second series), active compounds read low 0.957 | [6] 0.986 | S. cerevisiae deletion strains, locus YNR030W, strain Alg12, active compounds read low 0.939 | [7] 0.876 | [8] 0.954 | S. cerevisiae deletion strains, locus YPR135W, strain CTF4, active compounds read low 0.907 | S. cerevisiae strains, strain wild type, active compounds read low 0.984

CC(Oc1ccc(Cl)cc1Cl)C(=O)O (stereo unspecified)
inactive: [1] 0.968 | [9] 0.964 | [10] 0.961 | [11] 0.898 | [12] 0.968 | [13] 0.896 | [14] 0.965 | [15] 0.955

C[C@H]1C[C@@H](O)[C@]2(O)[C@@]13CC(=O)OC[C@@]2(C)[C@](C)(O)C(=O)C3
inactive: S. cerevisiae deletion strains, locus YAL021C, strain ccr4, active compounds read low 1.02 | S. cerevisiae deletion strains, locus YAL026C, strain drs2, active compounds read low 1.04 | S. cerevisiae deletion strains, locus YAL030W, strain snc1, active compounds read low 1.02 | S. cerevisiae deletion strains, locus YBL061C, strain skt5, active compounds read low 1.02 | S. cerevisiae deletion strains, locus YBR009C, strain hhf1, active compounds read low 1.02 | S. cerevisiae deletion strains, locus YBR023C, strain chs3, active compounds read low 1.03 | S. cerevisiae deletion strains, locus YBR171W, strain sec66, active compounds read low 1.03 | S. cerevisiae deletion strains, locus YBR231C, strain swc5, active compounds read low 1.03 | S. cerevisiae deletion strains, locus YBR279W, strain paf1, active compounds read low 1.03 | S. cerevisiae deletion strains, locus YCL011C, strain gbp2, active compounds read low 1.02 | S. cerevisiae deletion strains, locus YCL016C, strain dcc1, active compounds read low 1.02 | S. cerevisiae deletion strains, locus YCL061C, strain MRC1, active compounds read low 1.02 | S. cerevisiae deletion strains, locus YCL069W, strain vba3, active compounds read low 1.02 | S. cerevisiae deletion strains, locus YCR088W, strain abp1, active compounds read low 1.02 | S. cerevisiae deletion strains, locus YDL005C, strain med2, active compounds read low 1.03 | S. cerevisiae deletion strains, locus YDL040C, strain nat1, active compounds read low 1.02 | S. cerevisiae deletion strains, locus YDR001C, strain nth1, active compounds read low 1.02 | S. cerevisiae deletion strains, locus YDR069C, strain doa4, active compounds read low 1.04 | S. cerevisiae deletion strains, locus YDR137W, strain rgp1, active compounds read low 1.03 | S. cerevisiae deletion strains, locus YDR159W, strain sac3, active compounds read low 1.05 | S. cerevisiae deletion strains, locus YDR195W, strain ref2 1.02 | S. cerevisiae deletion strains, locus YDR297W, strain sur2, active compounds read low 1.03 | S. cerevisiae deletion strains, locus YDR334W, strain swr1, active compounds read low 1.03 | S. cerevisiae deletion strains, locus YDR335W, strain msn5, active compounds read low 1.03 | S. cerevisiae deletion strains, locus YDR392W, strain spt3, active compounds read low 0.974 | S. cerevisiae deletion strains, locus YEL003W, strain gim4, active compounds read low 1.04 | S. cerevisiae deletion strains, locus YEL037C, strain rad23, active compounds read low 1.03 | S. cerevisiae deletion strains, locus YEL061C, strain CIN8 (second series), active compounds read low 1.03 | S. cerevisiae deletion strains, locus YER015W, strain faa2, active compounds read low 1.02 | S. cerevisiae deletion strains, locus YER016W, strain bim1, active compounds read low 1.02 | S. cerevisiae deletion strains, locus YER111C, strain swi4, active compounds read low 1.04 | S. cerevisiae deletion strains, locus YER155C, strain BEM2 (second series), active compounds read low 1.05 | S. cerevisiae deletion strains, locus YFR010W, strain ubp6, active compounds read low 1.03 | S. cerevisiae deletion strains, locus YGL167C, strain pmr1, active compounds read low 1.02 | S. cerevisiae deletion strains, locus YGL173C, strain kem1, active compounds read low 1.02 | S. cerevisiae deletion strains, locus YGL227W, strain vid30, active compounds read low 1.03 | S. cerevisiae deletion strains, locus YGL240W, strain doc1, active compounds read low 1.02 | S. cerevisiae deletion strains, locus YGL253W, strain hxk2, active compounds read low 1.03 | S. cerevisiae deletion strains, locus YHR013C, strain ard1, active compounds read low 1.04 | S. cerevisiae deletion strains, locus YHR027C, strain rpn1, active compounds read low 1.02 | [1] 1.08 | [9] 1.05 | S. cerevisiae deletion strains, locus YHR142W, strain chs7, active compounds read low 1.04 | S. cerevisiae deletion strains, locus YJL092W, strain hpr5, active compounds read low 1.03 | S. cerevisiae deletion strains, locus YJL095W, strain BCK1 (second series), active compounds read low 1.03 | [10] 1.05 | S. cerevisiae deletion strains, locus YJL115W, strain asf1, active compounds read low 1.05 | S. cerevisiae deletion strains, locus YJL129C, strain trk1, active compounds read low 1.06 | S. cerevisiae deletion strains, locus YJL154C, strain vps35, active compounds read low 1.01 | S. cerevisiae deletion strains, locus YJL164C, strain tpk1, active compounds read low 1.02 | S. cerevisiae deletion strains, locus YJL166W, strain qcr8, active compounds read low 1.02 | [2] 1.02 | [11] 0.995 | S. cerevisiae deletion strains, locus YKL160W, strain elf1, active compounds read low 1.02 | S. cerevisiae deletion strains, locus YKR026C, strain gcn3, active compounds read low 1 | S. cerevisiae deletion strains, locus YKR091W, strain srl3, active compounds read low 1.02 | S. cerevisiae deletion strains, locus YLL001W, strain dnm1, active compounds read low 1.02 | S. cerevisiae deletion strains, locus YLL026W, active compounds read low 1.03 | S. cerevisiae deletion strains, locus YLL041C, strain sdh2, active compounds read low 1.02 | S. cerevisiae deletion strains, locus YLR027C, strain aat2, active compounds read low 1.02 | [12] 1.07 | S. cerevisiae deletion strains, locus YLR221C, strain rsa3, active compounds read low 1.03 | S. cerevisiae deletion strains, locus YLR258W, strain gsy2, active compounds read low 1.02 | S. cerevisiae deletion strains, locus YLR262C, strain YPT6 (second series), active compounds read low 1.03 | S. cerevisiae deletion strains, locus YLR320W, strain mms22, active compounds read low 1.03 | S. cerevisiae deletion strains, locus YLR342W, strain FKS1, active compounds read low 1.03 | S. cerevisiae deletion strains, locus YLR357W, strain rsc2, active compounds read low 1.07 | S. cerevisiae deletion strains, locus YLR370C, strain arc18, active compounds read low 1.02 | S. cerevisiae deletion strains, locus YLR384C, strain iki3, active compounds read low 1.02 | S. cerevisiae deletion strains, locus YML120C, strain ndi1, active compounds read low 1.01 | S. cerevisiae deletion strains, locus YMR058W, strain fet3, active compounds read low 1.03 | S. cerevisiae deletion strains, locus YMR125W, strain sto1, active compounds read low 1.05 | S. cerevisiae deletion strains, locus YMR129W, active compounds read low 1.02 | S. cerevisiae deletion strains, locus YMR205C, strain PFK2, active compounds read low 1.04 | S. cerevisiae deletion strains, locus YMR231W, strain pep5, active compounds read low 1.03 | S. cerevisiae deletion strains, locus YNL071W, strain lat1, active compounds read low 1.03 | [13] 0.984 | S. cerevisiae deletion strains, locus YNL209W, strain ssb2, active compounds read low 1.02 | S. cerevisiae deletion strains, locus YNL248C, strain rpa49, active compounds read low 1.03 | S. cerevisiae deletion strains, locus YNL322C, strain KRE1 (second series), active compounds read low 1.02 | S. cerevisiae deletion strains, locus YNR049C, strain mso1, active compounds read low 1.03 | S. cerevisiae deletion strains, locus YOR001W, strain rrp6, active compounds read low 1.03 | S. cerevisiae deletion strains, locus YOR070C, strain gyp1, active compounds read low 1.02 | S. cerevisiae deletion strains, locus YOR080W, strain dia2, active compounds read low 1.03 | S. cerevisiae deletion strains, locus YOR083W, strain WHI5, active compounds read low 1.01 | S. cerevisiae deletion strains, locus YOR106W, strain vam3, active compounds read low 1.02 | [14] 1.06 | S. cerevisiae deletion strains, locus YOR265W, strain rbl2, active compounds read low 1.02 | S. cerevisiae deletion strains, locus YOR270C, strain vph1, active compounds read low 1.09 | S. cerevisiae deletion strains, locus YOR290C, strain snf2, active compounds read low 0.993 | S. cerevisiae deletion strains, locus YPL051W, strain arl3, active compounds read low 1.02 | S. cerevisiae deletion strains, locus YPL078C, strain atp4, active compounds read low 1.03 | S. cerevisiae deletion strains, locus YPL106C, strain sse1, active compounds read low 1.02 | S. cerevisiae deletion strains, locus YPL240C, strain hsp82, active compounds read low 1.03 | [15] 1.05

Cc1nc(-c2ccc(-c3ccc(C(=O)N4CCc5cc6c(cc54)C4(CCN(C)CC4)CO6)cc3)c(C)c2)no1
active: [17] 0.902 | [3] 0.898 | [6] 0.64 | [23] 0.677 | [8] 0.907
inactive: [16] 0.967 | [18] 0.991 | [19] 0.991 | [4] 1 | [20] 0.964 | [21] 0.989 | [22] 0.961 | [7] 1.04

COc1ccc(NC(=O)c2ccc(-c3ccc(-c4noc(C)n4)cc3C)cc2)cc1N1CCN(C)CC1
inactive: [16] 1.05 | [17] 0.982 | [18] 0.959 | [19] 1.01 | [3] 0.974 | S. cerevisiae deletion strains, locus YMR307W, strain GAS1, active compounds read low 0.933 | [5] 0.946 | [20] 1.02 | [21] 1.04 | [22] 1.01 | [6] 0.965 | [23] 0.939 | [8] 0.994
